Where “and” joins values, the source holds several entries; their conditions need not be identical. Equal entries are not always repeated. About 79,000 compounds went through this panel and 15% of them were active in at least one assay; those are over-represented in the sample as a whole. Some structures have more than one record in an assay (separate samples or runs), and their calls can disagree. Calls of active or inactive are those of the source. No stated cut-off is given here; in the data, active means growth inhibition above about 70%; inactive means the rest.
Experiment: NCI Yeast Anticancer Drug Screen. Data for the bub3 strain (AID 167)
Details: S. cerevisiae bub3 mutant strain, stronger effect = higher value
Method: Growth inhibition of yeast strains with defined genetic alterations is measured as a screen for potential anti-cancer activity. Selected strains with alterations in DNA damage repair or cell cycle control were exposed to compounds and growth inhibition was measured relative to vehicle treated controls. The strain used in this assay is bub3

[1] = at 5.0 µM (retest, dose inferred, filed as 0.5)
[2] = at 50.0 µM (retest, dose inferred, filed as 5.0)

| Structure (SMILES) | growth inhibition [1] | growth inhibition [2] | growth inhibition (at 50.0 µM) |
| --- | --- | --- | --- |
| NNc1nc2ccccc2s1 | 19% (inactive) | 45% (inactive) | 9.15% (inactive) and 89.6% (active) |
| CC(NNC(=S)N1CCN(c2ccccn2)CC1)c1nccc2ccccc12 (configuration not stated) | 83% (active) | 99% (active) | 6.2% (inactive) |
| CCCCCCCCCCCCN | 56% (inactive) | 98% (active) | 79.7% (active) |
| CCCCCCCCCCCCCCCCOP(=O)(O)OP(=O)(O)OCC1OC(n2ccc(N)nc2=O)C(O)C1O (configuration not stated) | 98% (active) | 98% (active) | -9.4% (inactive) and 84.5% (active) |
| CC[N+](CC)=c1ccc2nc3c(cc(N)c4ccccc43)oc-2c1 | -4% (inactive) | 19% (inactive) | 63% (inactive) |
| O=Cc1cc(Br)ccc1O | 6% (inactive) and -4% (inactive) | 97% (active) and 88% (active) | 91.7% (active) and 97.5% (active) |
| CC(C)c1ccc(C=Nc2ccc(SSc3ccc(N=Cc4ccc(C(C)C)cc4)cc3)cc2)cc1 | 13% (inactive) | 1% (inactive) | 66.9% (inactive) |
| CC(NC(=O)/C(C#N)=C/c1ccc2[nH]ccc2c1)c1ccccc1 (configuration not stated) | 3% (inactive) | 94% (active) | 86.2% (active) |
| Cc1nc2c(ccc3[nH]c4ccccc4c32)s1 | 8% (inactive) | 99% (active) | 91.8% (active) |
| COC(=O)C1c2cc3c(cc2C(OC2OC(C)C(OC)C(C)(OC)C2OC)CC1(C)O)C(=O)c1c(O)cc2c(c1C3=O)OC1OC2(C)C(O)C([N+](C)(C)[O-])C1O (configuration not stated) | -10% (inactive) | 31% (inactive) | 74.8% (active) |
| Cc1cc2c(c(Br)c1O)Oc1c(cc(C)c(O)c1Br)C21OC(=O)c2ccccc21 | 52% (inactive) | 99% (active) | 91% (active) |
| O=C(NN1CCOC1=O)OCCCl | 6% (inactive) | 2% (inactive) | -16.1% (inactive) |
| CCCC1CCC(=C2C(=O)CCC2=O)O1 (configuration not stated) | 8% (inactive) | 9% (inactive) | 2.55% (inactive) and 91% (active) |
| Nc1ccc(N=Nc2ccccc2)c(N)n1 | -71% (inactive) | -26% (inactive) | 27.2% (inactive) and 3.75% (inactive) |
